# Source: PubChem BioAssay AID651558 (National Center for Advancing Translational Sciences (NCATS), 2012)
# In all, about 1,200 compounds went through this assay and about 480 (40%) were called active. Inconclusive results (about 29%) are left out. The list shows a part of the results. A number with no mark means an inactive call. Calls follow the shape of the dose curve; as a rule, active = well fitted inhibition curve with a large enough effect; inconclusive = small, poorly fitted or top-dose-only effect; inactive = no such curve, though single readings can be large or run the other way.
# Experiment: qHTS Assay to Find Inhibitors of Chronic Active B-Cell Receptor Signaling: Hit Validation in Primary Screen; also: nearly all actives have a fitted effect of over 75% in size
# Settings: ABC-DLBCL IkB-luc/CBR ratio luminescence, 4 h; series mostly up to 46.1 µM; activity change, negative = inhibition: at the top concentration
# Source text: Diffuse large B-cell lymphoma (DLBCL) is the most common category of non-Hodgkin lymphoma, with ~20,000 new cases per year in the United States. DLBCL should be regarded as a collection of different neoplasms. Microarray gene expression analysis has defined two principal types of DLBCL, named for their similarity to normal B cell stages or activation states: a germinal center B-cell (GCB) type, and an activated B-cell (ABC) type. In ABC-DLBCL, a constitutive high-level activity of the NF-kappaB family of transcription factors has been observed (1) and NF-kappaB target genes are more highly expressed in ABC primary tumors than in GCB tumors. Functional studies have shown a constitutive high-level activity of the IkappaB (inhibitor of kappa-B) kinase (IKK) complex. […] Further analysis of DLBCL primary tumors for NF-kappaB target gene expression imply that although CARD11 is required for constitutive IKK activity in all ABC-DLBCL lines, mutations in CARD11 may be the root cause of IKK activation only in lines or tumors with such mutations. In other words, CARD11 mutations may explain NF-kappaB activation in only 10% of ABC-DLBCL cases. […] This process has been termed 'chronic active BCR signaling' (CABS). The goal of this screen is to find small-molecule inhibitors of the CABS pathway found in ABC-DLBCL lines using a cell-based assay that measures IkappaBalpa stability, which has already been extensively validated in the OCI-Ly3 line (PubChem AID:445; REF: 4). […] A cell-sensor assay for I-kappa-B-alpha stabilization has been developed. The assay uses green (CBG68) and red (CBR) emitting beetle luciferases [Chroma-GloTM developed by Promega Corp.] where the green luciferase is fused to IkappaBalpha and the red luciferase is present in its native state. Both luciferase genes are stably present in the TMD8 human ABC DLBCL cell line, but their expression is under the control of tetracycline-inducible promoters. Following the addition of doxycycline to induce expression of the luciferases, the green luminescence in control cultures rises only slowly because the CBG fusion partner IkappaBalpha is targeted by IKK activity for rapid degradation. In contrast, green luminescence rises rapidly in the presence of proteasome inhibitors or IKK inhibitors. The rise in red luminescence of CBR is not affected by proteasome or IKK inhibitors, and serves as normalization for cell number and nonspecific effects. Compounds were screened as a concentration-titration series that ranged from 46 uM to 3 nM. NIH Molecular Libraries Probe Production Network [MLPCN] NIH Chemical Genomics Center [NCGC] MLPCN Grant: R03 DA031086 PI Name: Dr. R. Eric Davis
# Cells were seeded in 1536-well plates at 5000 cells/4uL in IMDM medium containing 0.5% FBS, w/o phenol red, 1% penicillin/streptomycin. Then, 23 nL of compounds or DMSO were delivered to each well using a pin tool. One uL 20ng/ml doxycycline was then dispensed into white solid 1536-well plates and the plates were incubated at 37C/5% C02 in a cell incubator for 4 hrs. Then 4 uL luminescent substrate mix (in-house prepared: 150 mM Tris-Cl, pH 7.6, 3 mM MgCl2, 1% Triton X-100, 5 mM DTT, 0.2 mM CoA, 0.15 mM ATP, 5 mM D-luciferin, final concentrations) was added to each well. The plate was incubated at r.t. for 10-15 min. The plates were measured on a ViewLux plate reader for green luminescence (540/20 nm filter) and red luminescence (618/8 nm filter). The green and red luminescent signals were corrected for red and green luminescence filter overlap using previously determined filter calibration constants (determined using the procedure outlined in the Promega Technical Manual; REF 4). The %Activity was determined from the ratio of corrected green/red luminescent values. MG132 were used as control. Green luminescent and ratio %Activity was determined by normalizing to the difference in signal between basal cells (0% Activity) and cells incubated with 10 uM of the proteasome inhibitor MG-132 (100% Activity). […]
# % is scaled to controls: 0 for no effect and ±100 for the full control effect; potency is read from the fitted curve at half-maximal effect.
Compound,Potency,"activity change, negative = inhibition"
COc1ccccc1NC(=O)c1c(N=Cc2c(O)ccc3ccccc23)cnn1C,3.26 µM (active),
N#CC1=C(N)Oc2cc(N)ccc2C1c1cccc(Br)c1 (configuration not stated),4.11 µM (active),
CCOC(=O)N1CCN(S(=O)(=O)c2ccc(C(=O)Nc3ccc(F)cc3F)cc2)CC1,20.6 µM (active),
CCOC(=O)C(C)Oc1cccc2c(=O)n(CC(=O)NCc3ccccc3)ccc12 (configuration not stated),4.11 µM (active),
CCOc1ncccc1C(=O)N1CCN(c2cccc(C)c2C)CC1,5.8 µM (active),
O=C(Cc1cccs1)N/N=C/C=C/c1ccco1,,-17.3%
Cc1cccc(NC(=S)N=Nc2c(O)n(C)c3ccc(S(=O)(=O)N4CCOCC4)cc23)c1,,-17.4%
CCOC(=O)c1c(C=O)c2sc(C)cc2n1C,,42.4%
Cc1ccc(C2OCC3(CO)COC(c4ccc(C)cc4)N23)cc1 (configuration not stated),,-6.87%
O=C(Nc1ccc([N+](=O)[O-])cc1)Nc1ccon1,8.2 µM (active),
COc1ccc(NC(=O)C(=O)c2cn(CC(=O)N3CCCC3)c3ccccc23)cc1,9.2 µM (active),
O=C(CCl)Nc1cc(S(=O)(=O)N2CCCCCC2)ccc1Cl,20.6 µM (active),
C/C(=N\NC(=O)COc1ccc(C(C)(C)C)cc1)c1ccc(N2CCOCC2)cc1,,-11.3%
COc1cc(C(=O)N/N=C(\Cc2ncc[nH]2)c2ccccc2)cc(OC)c1OC,,-14%
COc1ccc(C2=NN(C(C)=O)C(c3cccs3)C2)cc1OC (configuration not stated),,31.9%
Cc1cccc(OCCN2C(=O)C(=O)c3cc(C)ccc32)c1,23.1 µM (active),
O=C(Nc1ncc(Cc2ccc(SC(F)F)cc2)s1)c1ccc(OC(F)F)cc1,0.651 µM (active),
CCOc1ccc2c(c1)OC(c1ccc(OC)cc1)(C(F)(F)F)NC2=O (configuration not stated),11.6 µM (active),
COc1cc(C(=O)NNC(=O)C2CC=CCC2C(=O)O)cc(OC)c1OC (configuration not stated),,-8.53%
COc1ccc(C(=O)/C=C2/c3ccccc3CC(C)(C)N2C)cc1,20.6 µM (active),
O=C(CNC(=O)c1ccco1)N=Nc1c(O)n(CCc2ccccc2)c2ccccc12,5.8 µM (active),
COc1ccc(NC(=S)NC(=O)/C=C/c2ccco2)cc1,,-12.3%
CC1=Nc2cc(C(=O)NCC3CCCO3)ccc2Sc2ccc(C)cc21 (configuration not stated),7.31 µM (active),
Cc1ccc(-n2cc(CNCCc3ncc(C)[nH]3)c(-c3ccc(F)cc3)n2)cc1,,-19.7%
Cc1ccc(C(=O)O)cc1NC(=S)NC(=O)C(c1ccccc1)c1ccccc1,,-10.3%
COC(=O)CCC(=O)NC(=S)Nc1sc(C)c(C)c1C(N)=O,4.61 µM (active),
CN(C)c1ccc(-c2nn3c(-c4ccccc4Cl)nnc3s2)cc1,2.91 µM (active),
